Molecules are shown by their SMILES. Several values for one entry are separate records, joined by “and”; a condition that tells them apart may be missing. Equal entries are not always repeated. Inconclusive results are not listed. The source holds several records for some structures; these can differ, active in one and inactive in another. Activity calls are given as the source filed them. Unless noted, calls come from the whole dose curve.

Assay [1] is described as follows: Nuclear factor erythroid 2-related factor 2/antioxidant responsive element (Nrf2/ARE) small molecule agonists: qHTS cell viability counter screen in human keratinocytes (AID 1919968; active = well fitted curve in the direction sought with a large enough effect in the repeat runs; an effect the other way counts as inactive or inconclusive; note: nearly all actives have a fitted effect of over 55% in size; note: potency is the fitted concentration of half-maximal effect). The method, boiled down:
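Cytotoxicity was multiplexed with the Nrf2/ARE luciferase assay in the same wells. Stably transfected HaCaT keratinocytes were treated with test compounds for 23 h at 37 C. Cell viability was then measured by CellTiter-Fluor fluorescence.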
Background: In qHTS, concentration-response curves come from the screen itself.

A short description of assay [2]: Nuclear factor erythroid 2-related factor 2/antioxidant responsive element (Nrf2/ARE) small molecule agonists: luciferase reporter gene qHTS assay in human keratinocytes (AID 1919969). Note: nearly all actives have a fitted effect of over 35% in size. Note: potency is the fitted concentration of half-maximal effect. A general note: Reporter assays use an easily measured gene product as a stand-in for the process of interest.
Assay [3] deals with Gonadotropin-releasing hormone receptor (Homo sapiens) (UniProt P30968). Put plainly: Human gonadotropin-releasing hormone receptor (GnRHR) small molecule agonists, calcium flux assay in GnRHR-HEK293 cells (AID 1920063). Note: nearly all actives have a fitted effect of over 35% in size. The method, boiled down:
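Agonist activity was measured as intracellular calcium flux in HEK293 cells engineered to stably express human GnRHR. After dye loading for 1 hour at 37 C, compounds in DMSO were added and fluorescence was followed for 3 minutes.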
In general terms: A change in cytosolic calcium serves as a functional read-out for many receptors and channels.

Assay [4] is described as follows: G protein-coupled receptor (GPCR) small molecule agonists, calcium flux assay: HEK293 wild type cell line counter screen (AID 1920065). The method, boiled down: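 Seed cells, incubate 18 h (37 C, 5% CO2); add calcium dye, 1 h at 37 C; pin-transfer compounds, ATP control or DMSO; read fluorescence 480/540 nm each second for 3 min.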
Assay [5] can be described thus: p53 small molecule agonists, cell-based qHTS assay with human liver microsomes (AID 1963577). The method, boiled down: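 Fluorescence of the beta-lactamase reporter in p53RE-bla cells, detected with LiveBLAzer substrate (2 h, room temperature, dark), served as the read-out after 16 h compound exposure at 37 C with human liver microsomes and NADPH, each 0.5 mg/mL final.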

Assay [6] is described as follows: p53 small molecule agonists, cell-based qHTS assay with rat liver microsomes (AID 1963578). Put shortly: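 Cells carrying a p53 response element–beta-lactamase reporter were plated and rested 5 h, then dosed with compound in DMSO plus rat liver microsomes and NADPH, each at 0.5 mg/mL final. After 16 h at 37 C, LiveBLAzer substrate was added for 2 h.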
Assay [7] in a line: p53 small molecule agonists, cell-based qHTS assay with human liver microsomes: qHTS cell viability counter screen (AID 1963579). Note: nearly all actives have a fitted effect of over 45% in size. Put shortly:
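Cytotoxicity counter screen: p53RE-bla, 4,000 cells/well; 5 h settle, 37 C/5% CO2; cpd + HLM 0.5 mg/mL + NADPH 0.5 mg/mL (final); 16 h, 37 C; CellTiter-Glo, 30 min RT, luminescence.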

Assay [8] in a line: p53 small molecule agonists, cell-based qHTS assay with rat liver microsomes: qHTS cell viability counter screen (AID 1963580). Note: nearly all actives have a fitted effect of over 45% in size. Put shortly:
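Rat liver microsome (0.5 mg/mL final) and NADPH (0.5 mg/mL final) co-incubation with compounds for 16 h at 37 C on HCT-116 p53RE-bla cells; cytotoxicity taken from intracellular ATP luminescence.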

Assay [9] is described as follows: p53 small molecule agonists, cell-based qHTS assay: qHTS cell viability counter screen (AID 1963581). Note: nearly all actives have a fitted effect of over 45% in size. Note: potency is the fitted concentration of half-maximal effect. The method, boiled down:
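Viability was counter-screened in parallel with the p53 agonist reporter by measuring intracellular ATP luminescence in the same HCT-116 p53RE-bla wells after 16 h compound treatment at 37 C.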

Assay [10] has as its target 5-hydroxytryptamine receptor 2A (Homo sapiens) (UniProt P28223). Put plainly: 5-hydroxytryptamine receptor 2A (HTR2A) small molecule antagonists, cell-based qHTS assay (AID 1963586). Note: nearly all actives have a fitted effect of over 45% in size. Note: potency is the fitted concentration of half-maximal effect. Put shortly:
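CHO cells stably expressing human HTR2A were plated for 18 h at 37 C, then loaded with calcium dye for 1 h. Compounds were preincubated 5 min at room temperature before DOI (4 nM solution) was added. Kinetic fluorescence was read for 3 min.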

Assay [11] has the same target. Put plainly: 5-hydroxytryptamine receptor 2A (HTR2A) small molecule agonists, cell-based qHTS assay (AID 1963587). Note: nearly all actives have a fitted effect of over 30% in size. The method, boiled down:
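Kinetic calcium-flux fluorescence (2 min, 1 sec intervals) after compound addition in agonist mode. HTR2A-CHO cells were cultured 18 h, then dye-loaded 1 h at 37 C.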

Assay [12] deals with Muscarinic acetylcholine receptor M1 (Homo sapiens) (UniProt P11229). Put plainly: Cholinergic receptor muscarinic 1 (CHRM1) small molecule antagonists, cell-based qHTS assay (AID 1963588). Note: nearly all actives have a fitted effect of over 40% in size. Put shortly:
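Compounds were tested at 15 concentrations in three independent runs. Dye-loaded CHRM1-CHO cells were exposed 5 min at room temperature before stimulation by acetylcholine added at 50nM. Intracellular calcium was read kinetically on FDSS for 3 min.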

The target is the same in assay [13]. As to the kind of experiment: Cholinergic receptor muscarinic 1 (CHRM1) small molecule agonists, cell-based qHTS assay (AID 1963589). Note: nearly all actives have a fitted effect of over 35% in size. Note: potency is the fitted concentration of half-maximal effect. Put shortly: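 Cells were plated and incubated 18 h at 37 C/5% CO2, loaded with calcium dye for 1 h at 37 C, then treated with compounds in DMSO. Fluorescence was recorded kinetically at 1 sec intervals.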
Assay [14] in a line: cAMP Responsive Elements (CRE) small molecule agonists, cell-based qHTS assay (AID 1963590). The method, boiled down:
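Cells carrying a CRE-driven beta-lactamase reporter (HEK 293T) are seeded, incubated overnight (18 h), and treated with test compounds for 3 h at 37 C; reporter activity is then detected with a FRET substrate after 2 h at room temperature.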

A short description of assay [15]: cAMP Responsive Elements (CRE) small molecule antagonists, cell-based qHTS assay (AID 1963591; active = well fitted inhibition curve with a large enough effect in the signal ratio in the repeat runs, not every such curve was filed as active; the % refers to the signal ratio). Put shortly:
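Cells (CRE-bla HEK 293T, DMEM with 10% dialyzed FBS and 25 mM HEPES) are seeded and incubated 18 h. Compounds are added with NKH477 agonist at 0.25 uM final for 3 h, then FRET substrate for 2 h.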

In assay [16] the target is Beta-2 adrenergic receptor (Homo sapiens) (UniProt P07550). As to the kind of experiment: Adrenergic beta2 receptor (ADRB2) small molecule antagonists, cell-based qHTS assay (AID 1963592). Note: series mostly up to about 92 µM; nearly all actives have a fitted effect of over 50% in size. Put shortly:
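Assay format: CHO-ADRB2 cells, 18-20hr seeding at 37C/5% CO2, then compound plus 1nM isoproterenol agonist mix for 0.5hr RT. Homogeneous time-resolved fluorescence cAMP detection after 1hr, expressed as 665/615 nm ratio.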

Assay [17] shares this target. As to the kind of experiment: Adrenergic beta2 receptor (ADRB2) small molecule agonists, cell-based qHTS assay (AID 1963593).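 Note: CHO cells stably overexpressing human ADRB2.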 The method, boiled down: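 CHO cells stably over-expressing ADRB2 were plated overnight at 37C, then dosed with compounds plus a stimulation mix containing 100uM IBMX and 25uM Ro-20-1724 for 0.5hr at room temperature. cAMP was measured by HTRF competition, 1hr.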

For assay [18], the target named is D(2) dopamine receptor (Homo sapiens) (UniProt P14416). Put plainly: Dopamine D2 receptor (DRD2) small molecule agonists, cell-based qHTS assay (AID 1963594). Note: nearly all actives have a fitted effect of over 35% in size. The method, boiled down:
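cAMP accumulation in DRD2-HEK293 cells measured by HTRF after 1 h detection; compounds added 10 min before NKH477 (200nM […]) forskolin-analogue stimulation, 30 min at room temperature, with Ro20-1724 present at 0.1 mM final.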

For assay [19] the target is unchanged. Put plainly: Dopamine D2 receptor (DRD2) small molecule antagonists, cell-based qHTS assay (AID 1963595; active = well fitted inhibition curve with a large enough effect in the signal ratio in the repeat runs, with a control signal flat; the % refers to the signal ratio). The method, boiled down:
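HTRF cAMP read-out at 665 and 620 nm emission (340 nm excitation). Antagonist mode: compounds were tested against 12 nM quinpirole in DRD2-HEK293 cells, with 200 nM NKH477 raising cAMP and 0.1 mM Ro20-1724 blocking its breakdown.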

For assay [20], the target named is KiSS-1 receptor (Homo sapiens) (UniProt Q969F8). Put plainly: Human kisspeptin (KISS1R) small molecule agonists, calcium flux assay in KISS1R-HEK293 cells (AID 1920064; active = well fitted curve in the direction sought with a large enough effect in the repeat runs; an effect the other way counts as inactive or inconclusive). Put shortly: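 Agonist activity is monitored as intracellular calcium rise in engineered HEK293 cells carrying human KISS1R. Cells are dye-loaded for 1 h at 37 C before compound addition, and fluorescence is recorded for 3 min.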
% is set by controls: 0 for no effect and ±100 for the full control effect.

Sequence of D(2) dopamine receptor (Homo sapiens) (P14416 whole entry, looked up): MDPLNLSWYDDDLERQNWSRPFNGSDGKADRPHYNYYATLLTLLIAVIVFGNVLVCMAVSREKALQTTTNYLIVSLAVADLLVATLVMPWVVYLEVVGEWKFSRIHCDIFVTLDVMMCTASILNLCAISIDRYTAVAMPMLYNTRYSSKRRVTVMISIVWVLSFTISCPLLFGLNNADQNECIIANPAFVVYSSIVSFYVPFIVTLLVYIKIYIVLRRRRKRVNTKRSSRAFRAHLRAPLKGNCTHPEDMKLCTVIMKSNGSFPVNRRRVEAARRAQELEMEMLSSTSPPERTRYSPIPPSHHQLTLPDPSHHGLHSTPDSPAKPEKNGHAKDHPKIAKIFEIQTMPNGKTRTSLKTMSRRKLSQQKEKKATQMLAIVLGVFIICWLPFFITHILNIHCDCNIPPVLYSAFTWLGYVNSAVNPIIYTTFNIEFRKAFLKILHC
Sequence of Muscarinic acetylcholine receptor M1 (Homo sapiens) (P11229 whole entry, looked up): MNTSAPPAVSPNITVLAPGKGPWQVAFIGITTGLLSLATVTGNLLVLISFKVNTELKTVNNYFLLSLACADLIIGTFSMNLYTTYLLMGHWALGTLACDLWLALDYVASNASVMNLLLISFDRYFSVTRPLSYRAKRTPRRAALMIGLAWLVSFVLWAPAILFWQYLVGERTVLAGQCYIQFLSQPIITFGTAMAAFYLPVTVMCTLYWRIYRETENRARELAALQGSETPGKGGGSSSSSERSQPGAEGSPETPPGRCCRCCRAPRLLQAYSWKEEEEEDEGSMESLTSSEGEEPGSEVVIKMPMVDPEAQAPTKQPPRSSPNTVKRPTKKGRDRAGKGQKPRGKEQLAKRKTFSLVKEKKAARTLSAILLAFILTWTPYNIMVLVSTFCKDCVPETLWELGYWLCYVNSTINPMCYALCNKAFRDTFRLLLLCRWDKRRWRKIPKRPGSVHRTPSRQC
Sequence of Gonadotropin-releasing hormone receptor (Homo sapiens) (P30968 whole entry, looked up): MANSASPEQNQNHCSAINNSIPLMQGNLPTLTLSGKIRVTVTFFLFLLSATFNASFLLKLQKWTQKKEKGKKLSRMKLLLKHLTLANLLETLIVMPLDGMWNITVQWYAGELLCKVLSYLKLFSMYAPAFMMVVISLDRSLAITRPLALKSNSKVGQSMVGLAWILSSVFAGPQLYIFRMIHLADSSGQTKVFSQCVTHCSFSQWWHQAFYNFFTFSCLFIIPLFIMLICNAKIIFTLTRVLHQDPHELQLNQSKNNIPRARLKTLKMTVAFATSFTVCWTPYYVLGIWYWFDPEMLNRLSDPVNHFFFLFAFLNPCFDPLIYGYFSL
Sequence of 5-hydroxytryptamine receptor 2A (Homo sapiens) (P28223 whole entry, looked up): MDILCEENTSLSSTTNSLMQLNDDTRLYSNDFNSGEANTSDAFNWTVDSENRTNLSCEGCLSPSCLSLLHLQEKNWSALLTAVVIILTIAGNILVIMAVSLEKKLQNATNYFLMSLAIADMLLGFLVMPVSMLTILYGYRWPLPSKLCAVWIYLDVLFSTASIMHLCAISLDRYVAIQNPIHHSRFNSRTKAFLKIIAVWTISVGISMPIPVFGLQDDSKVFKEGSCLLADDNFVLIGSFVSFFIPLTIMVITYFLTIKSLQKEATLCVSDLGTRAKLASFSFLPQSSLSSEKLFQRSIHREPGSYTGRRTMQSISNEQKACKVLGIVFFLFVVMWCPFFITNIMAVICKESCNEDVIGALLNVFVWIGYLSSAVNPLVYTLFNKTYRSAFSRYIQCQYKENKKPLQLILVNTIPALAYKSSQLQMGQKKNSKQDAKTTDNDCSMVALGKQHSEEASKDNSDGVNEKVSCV
Sequence of KiSS-1 receptor (Homo sapiens) (Q969F8 whole entry, looked up): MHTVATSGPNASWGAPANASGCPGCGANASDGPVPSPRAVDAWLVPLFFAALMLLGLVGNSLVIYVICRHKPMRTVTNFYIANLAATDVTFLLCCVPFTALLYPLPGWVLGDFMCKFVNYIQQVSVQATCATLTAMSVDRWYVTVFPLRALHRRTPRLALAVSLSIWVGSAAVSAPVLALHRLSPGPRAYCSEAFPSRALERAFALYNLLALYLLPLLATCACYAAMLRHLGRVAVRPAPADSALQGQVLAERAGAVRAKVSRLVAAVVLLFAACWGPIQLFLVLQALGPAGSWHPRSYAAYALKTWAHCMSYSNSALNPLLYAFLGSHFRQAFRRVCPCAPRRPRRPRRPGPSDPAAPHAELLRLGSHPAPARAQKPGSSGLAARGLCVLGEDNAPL
Sequence of Beta-2 adrenergic receptor (Homo sapiens) (P07550 whole entry, looked up): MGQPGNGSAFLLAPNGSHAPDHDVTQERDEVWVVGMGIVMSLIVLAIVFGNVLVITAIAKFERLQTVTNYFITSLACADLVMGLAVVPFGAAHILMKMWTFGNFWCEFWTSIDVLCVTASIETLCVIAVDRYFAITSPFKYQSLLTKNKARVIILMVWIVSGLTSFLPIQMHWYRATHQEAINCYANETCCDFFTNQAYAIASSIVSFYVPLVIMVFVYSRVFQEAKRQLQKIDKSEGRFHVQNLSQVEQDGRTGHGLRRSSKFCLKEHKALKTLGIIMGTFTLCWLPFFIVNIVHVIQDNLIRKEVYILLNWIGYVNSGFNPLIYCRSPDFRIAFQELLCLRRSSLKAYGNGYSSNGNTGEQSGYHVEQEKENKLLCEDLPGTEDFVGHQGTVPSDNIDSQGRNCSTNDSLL

In the case of `CCCCOCCOC(=O)c1ccccc1C(=O)OCCOCCCC`, the Potency in [1] is 47.5 µM (active) and inactive; in assay [2], 23.8 µM (active) and 68.6 µM (active). Besides, the Potency entry in [3], in assay [4], in [5], in assay [6], in [7] and in assay [8] was “inactive” throughout. Moreover, the Potency result in [9], in assay [10], in [11], in assay [12], in [13] and in assay [14] was “inactive” in each case. Further, the Potency entry in assay [15], in [16], in [17], in assay [18] and in assay [19] was “inactive” in each case.
Consider `NC(=NCCCCCCN=C(N)/N=C(\N)Nc1ccc(Cl)cc1)/N=C(\N)Nc1ccc(Cl)cc1`, for which the Potency in assay [1] was 24.2 µM (active) [middle of 5 runs]; in assay [9], 45.3 µM (active) and inactive. Also, the Potency result in assay [2], in assay [3], in [20], in [5], in assay [6] and in [13] was “inactive” each time. In addition, the Potency entry in assay [14], in assay [15] and in assay [18] was “inactive” throughout.
As to `CCCCN(CCCC)CCCC`, the Potency result in [1], in assay [2], in assay [3], in assay [4], in [5] and in [6] was “inactive” throughout. Further, the Potency result in assay [7], in assay [8], in [9], in [10], in assay [11] and in assay [12] was “inactive” each time. In addition, the Potency result in assay [13], in [14], in [16], in [17], in assay [18] and in [19] was “inactive” throughout.
Regarding `O=C(c1ccccc1)C(O)c1ccccc1` (stereo not given), the Potency result in [1], in [2], in [3], in [20], in assay [7] and in assay [8] was “inactive” throughout. The Potency entry in assay [9], in assay [11], in assay [12], in [13], in [14] and in assay [15] was “inactive” in each case. Moreover, the Potency result in assay [16], in assay [17], in assay [18] and in assay [19] was “inactive” throughout. In [10], the Potency entry was “inactive and 729 nM (active)”.
Take `CC(=O)c1ccc(O)cc1`: the Potency result in assay [1], in [2], in assay [3], in [4], in assay [5] and in [6] was “inactive” in each case. Besides, the Potency result in assay [7], in assay [8], in assay [9], in assay [10], in assay [11] and in [12] was “inactive” in each case. For the same compound, the Potency result in assay [13], in assay [14], in [15], in assay [17], in assay [18] and in assay [19] was “inactive” each time.
Regarding `Cn1c([N+](=O)[O-])cnc1COC(N)=O`, the Potency result in assay [1], in [2], in assay [3], in assay [4], in assay [5] and in [6] was “inactive” each time. For the same compound, the Potency entry in assay [7], in [8], in [9], in assay [10], in assay [11] and in assay [12] was “inactive” in each case. Moreover, the Potency result in assay [13], in assay [14], in assay [15], in assay [16], in [18] and in assay [19] was “inactive” in each case.
Turning to `COC(=O)CC(=O)OC`, the Potency entry in assay [1], in assay [2], in [3], in assay [4], in [5] and in assay [6] was “inactive” in each case. For the same compound, the Potency entry in [7], in assay [8], in [9], in [10], in assay [11] and in assay [12] was “inactive” in each case. In addition, the Potency entry in [14], in assay [15], in [16], in assay [17], in [18] and in assay [19] was “inactive” each time. Further, the Potency in assay [13] was 20.3 µM (active) and inactive.

The values are drawn from PubChem BioAssay (Tox21).
